# Reference: PubChem BioAssay
# Several values for one entry are separate records, joined by “and”; a condition that tells them apart may be missing. Equal values may be shown once. Activity calls are given as the source filed them.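 The calls were made as follows: active = inhibition at or above 50% relative to wild type and mutant plate controls; inactive = inhibition below 50%.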
# Experiment: loss of swimming-algae plug formation – whole organism, Chlamydomonas reinhardtii, WT vs cilia-less mutant, absorbance, 96-well, primary screen (AID 463189);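 also: 0% = wild type cc124 cells in DMSO and 100% = ciliumless bld1 mutant cells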
# Conditions: Chlamydomonas reinhardtii gravitaxis, OD600 absorbance, 2 days; at 10 µM; hits give high values
row,SMILES,inhibition
1,Ic1ccccc1CNC1C2CCN(CC2)C1C(c1ccccc1)c1ccccc1 (configuration not stated),75.8% (active)
2,NC(Cc1cc(O)c(O)cc1O)C(=O)O (configuration not stated),-1.78% (inactive)
3,C=CCN1CCc2cccc3c2[C@H]1Cc1ccc(O)c(O)c1-3,6.2% (inactive)
4,CO[C@H]1CC=C2CCN3CCC4=C(CC(=O)OC4)[C@]23C1,0.879% (inactive)
5,NC(Cc1ccc(N(CCCl)CCCl)cc1)C(=O)O (configuration not stated),3.86% (inactive)
6,C[C@]12CC[C@H](OS(=O)(=O)O)CC1=CC[C@@H]1[C@@H]2CC[C@]2(C)C(=O)CC[C@@H]12,6.73% (inactive)
7,N#CC(C#N)=Cc1ccc([N+](=O)[O-])c(O)c1,2.16% (inactive)
8,CS(=N)(=O)CC[C@H](N)C(=O)O (some centres not stated),3.52% (inactive)
9,O=C(O)[C@@H]1CCN1,2.04% (inactive)
10,CC12CCC3C(CCC4=C(O)C(=O)CCC43C)C1CCC2=O (configuration not stated),12.9% (inactive)
11,NC(=O)CI,-0.903% (inactive)
12,NC(=O)COc1c(F)cc(SCCNS(=O)(=O)c2ccccc2)cc1F,4.45% (inactive)
13,COC(=O)C1=CCCN(C)C1,-3.75% (inactive)
14,O=C1NCN(c2ccccc2)C12CCN(CC1COc3ccccc3O1)CC2 (configuration not stated),6.88% (inactive)
15,C[N+]1(C)C2CC(OC(=O)[C@H](CO)c3ccccc3)CC1C1OC12 (some centres not stated),-8.63% (inactive) and 9.74% (inactive)
16,NC(=NCCC[C@H](N)C(=O)O)N[N+](=O)[O-],2.94% (inactive)
17,Oc1ccc2c3c1O[C@H]1[C@@H](O)CC[C@@]4(O)C(C2)N(CC2CCC2)CCC314 (some centres not stated),3.28% (inactive)
